Efflux pump inh: antifungal efflux pump inhibition, Nile Red retention. S. cerevisiae Candida pump triplex. inhibition, % at 10 µM. 330,000 compounds, 0.44% hits;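 active = plate passing quality check with inhibition over a set limit, or well fluorescence over plate mean plus 4 SD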;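 note: Nile Red retained in pooled yeast measured as flow cytometry median fluorescence; higher means more Nile Red kept so more efflux inhibition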
VLA-4 inh: inhibition in a human VLA-4 binding assay | P13612 | VLA-4 expressing cells, ligand binding flow cytometry | inhibition, % (about 7 µM as worked out from the volumes in the protocol) | 330,000 compounds, 0.2% hits; in the data active = inhibition above about 50%
Target sequence (P13612 whole entry, looked up): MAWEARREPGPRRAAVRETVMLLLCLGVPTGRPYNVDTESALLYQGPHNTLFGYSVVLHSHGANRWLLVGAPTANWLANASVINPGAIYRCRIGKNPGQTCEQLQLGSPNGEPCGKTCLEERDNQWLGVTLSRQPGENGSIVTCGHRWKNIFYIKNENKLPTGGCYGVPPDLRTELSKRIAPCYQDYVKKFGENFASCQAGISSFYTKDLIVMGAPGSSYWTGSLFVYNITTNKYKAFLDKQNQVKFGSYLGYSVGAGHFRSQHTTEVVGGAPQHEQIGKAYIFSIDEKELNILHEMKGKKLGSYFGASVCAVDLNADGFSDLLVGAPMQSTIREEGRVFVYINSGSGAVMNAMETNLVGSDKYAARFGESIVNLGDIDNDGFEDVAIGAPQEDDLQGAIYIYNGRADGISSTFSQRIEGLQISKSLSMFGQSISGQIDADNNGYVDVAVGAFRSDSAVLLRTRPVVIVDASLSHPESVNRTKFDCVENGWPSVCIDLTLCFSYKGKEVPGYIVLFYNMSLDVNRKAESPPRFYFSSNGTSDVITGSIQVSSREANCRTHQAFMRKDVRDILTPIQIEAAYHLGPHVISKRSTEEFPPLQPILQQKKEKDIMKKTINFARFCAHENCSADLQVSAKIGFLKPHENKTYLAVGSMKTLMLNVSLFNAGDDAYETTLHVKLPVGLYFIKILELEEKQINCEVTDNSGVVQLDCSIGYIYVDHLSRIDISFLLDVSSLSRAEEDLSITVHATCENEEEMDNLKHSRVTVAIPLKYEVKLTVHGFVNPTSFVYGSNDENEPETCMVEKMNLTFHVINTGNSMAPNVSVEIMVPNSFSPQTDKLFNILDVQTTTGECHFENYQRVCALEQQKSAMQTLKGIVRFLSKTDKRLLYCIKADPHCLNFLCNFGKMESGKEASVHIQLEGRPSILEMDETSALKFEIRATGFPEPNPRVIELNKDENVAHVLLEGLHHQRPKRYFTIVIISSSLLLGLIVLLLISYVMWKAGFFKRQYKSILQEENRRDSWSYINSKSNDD
ALR H2O2 inh: human ALR oxidase inhibition via reduced H2O2. purified ALR, DTT oxidation, H2O2 HRP-luminol luminescence. inhibition, % (test concentration not listed). 290,000 compounds, 3.8% hits. AID 485317;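 active = mean replicate inhibition above about 79%, with every replicate also reaching it, limit read from the data; inconclusive = only one of the two criteria met; inactive = mean below limit and not every replicate reaching it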
Mot1-301 SUMO: blocks SUMOylation pathway, rescuing yeast Mot1-301 growth. S. cerevisiae Mot1-301 growth rescue, ATP luminescence, 38.5C; percent above DMSO median, 100 means doubled. AID 2716. 320,000 compounds, 1% hits. growth rescue, % at 18.8 µM;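 active = every valid replicate shows activation above 250% relative to neutral control wells; inactive = the rest, any valid replicate at or below 250%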
AHR act: activators of human aryl hydrocarbon receptor; P35869; AHR-responsive luciferase reporter cells, luminescence; activation, % at 5 µM; 320,000 compounds, 2.5% hits; AID 2796; in the data active = activation above about 47%
Bfl-1 A1 inh: inhibitors of the anti-apoptotic protein A1, read as caspase activation. MEF A1-2A-BIM cells, Caspase-Glo 3/7 luminescence, 3 h; percent of clofoctol response, vehicle zero. caspase activation, % (test concentration not listed). 330,000 compounds, 0.066% hits. AID 2462;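 active = over half of replicate activation scores above 10%, or exactly half above 10 with the replicate mean above 10; inconclusive = replicate mean below 10 yet half the replicates above 10; inactive = over half of replicates below 10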
Each line names hits and unclear results; the compound was inactive in the other large screens. Rows were chosen to be rich in hits. Some 7.2% of all compounds tested hit in one or more screens of this group.

COc1ccc(CNC(=O)COc2cc3c(c4oc(=O)cc(C)c24)CCC(C)(C)O3)cc1OC	Mot1-301 SUMO 334
CCCCC[C@@H](O)c1cc2ccccc2c(=O)o1	none
O=C(Nc1ccccc1N1CCCC1)c1ccc(Cl)cc1Cl	none
COc1ccc(C2NS(=O)(=O)N=C2N)cc1 (stereo not given)	none
CCCCNc1ccc(C(CC(N)=O)NC(=O)Cc2cccc3ccccc23)cc1[N+](=O)[O-] (stereo not given)	none
OC(CCN1CCC2(CC1)OCCO2)C(F)(F)F (stereo not given)	none
C(=N\Nc1ncnc2ccccc12)/c1ccccc1	ALR H2O2 inh 97.3
Cc1cccc(-c2nnn(C/C(N)=N/O)n2)c1	none
CC1CN(C(=S)Nc2ccc(Cl)cc2)CC(C)O1 (stereo not given)	none
NS(=O)(=O)c1ccc(NNC(=O)c2ccc(Br)o2)c([N+](=O)[O-])c1	ALR H2O2 inh 86.3
COC(=O)c1cn(CC(=O)NC2CCCCC2)c2ccccc12	none (no result: ALR H2O2 inh)
CC(C)c1ccc(NC(=O)CSc2nc(=O)n(CCCN3CCOCC3)c3c2CCC3)cc1	ALR H2O2 inh 98.5
COC(=O)c1ccc(CSc2nc3ccccc3c(=O)n2Cc2ccco2)o1	ALR H2O2 inh 93.6
CCCCS(=O)(=O)/C=C\C=C/S(=O)(=O)CCCC	ALR H2O2 inh 98
COc1ccc(/C=N/Nc2nc(N3CCCC3)nc(N3CCCC3)n2)cc1O	ALR H2O2 inh 99.2
O=C(O)CC(CC(=O)O)c1ccsc1	none
O=C(Nc1nc2ccccc2s1)C1CCN(S(=O)(=O)c2cc([N+](=O)[O-])ccc2Cl)CC1	none (no result: ALR H2O2 inh)
Cc1c(Cl)cccc1NC(=O)CSc1nc(=O)n(CCCN2CCOCC2)c2c1CCC2	ALR H2O2 inh 94.4
COc1ccc(CNC(=S)N/N=C/c2ccc(O)c(OC)c2)cc1	ALR H2O2 inh 86.7
O=C(Nc1nc(=O)n(C(=O)c2cccc(C(F)(F)F)c2)s1)c1ccccc1	ALR H2O2 inh 97.2
COC(CNC(=O)CSCc1nc(-c2ccc(SC)cc2)oc1C)OC	ALR H2O2 inh 99.0
CC12CCC(C(=O)NCc3ccc4c(c3)OCO4)(C(=O)C1=O)C2(C)C (stereo not given)	none
COc1ccccc1NC(=O)CSCC(N)=O	ALR H2O2 inh 94
CC(=O)Nc1ccc(S(=O)(=O)Nc2nc3ccccc3nc2Nc2ccc(N)cc2)cc1	ALR H2O2 inh 100
O=C(Nc1nc(-c2ccc(F)cc2)cs1)c1cccc(N2C(=O)CCC2=O)c1	AHR act 48
COCCn1c(SCC(=O)c2ccccc2)nc2c(c1=O)SCC2	ALR H2O2 inh 93.8 (no result: Mot1-301 SUMO)
Cc1ccc2cccc(OCC(=O)N3CCc4ccccc43)c2n1	none (no result: ALR H2O2 inh)
Cc1ccc(C)c(NC(=O)CSc2nc3ccc(N4C(=O)c5ccccc5C4=O)cc3s2)c1	ALR H2O2 inh 86
O=C(CCn1c(=S)oc2ccccc21)NCCC1=CCCCC1	none
Cc1noc(C)c1C(=O)N1CCCC(Nc2ccc(C(C)C)cc2)C1 (stereo not given)	ALR H2O2 inh 98.1
CCOc1cc(C(=O)N=c2sccn2C)cc(Br)c1OC	AHR act 55
NC(=O)CN(C/C=C/c1ccccc1)C/C=C/c1ccccc1	AHR act 55.1 (no result: ALR H2O2 inh)
CCCn1nc(NC(=O)c2cccs2)c2cc3cc(OC)ccc3nc21	AHR act 66
O=C(c1ccc(Cl)cc1Cl)C1(n2cncn2)Oc2ccccc2C1O (stereo not given)	AHR act 66 (no result: ALR H2O2 inh)
CC(=O)Nc1ccc(S(=O)(=O)N2CCN=C2SCc2ccccc2C)cc1	ALR H2O2 inh 98
Cc1[nH]c2ccccc2c1C1C(c2ccccc2)=NN=C(C(C)C)N1O (stereo not given)	none (no result: ALR H2O2 inh)
O=C(CNC(=O)c1cncc(Br)c1)Nc1ccc(F)c(F)c1F	none
CC(C)c1nc(=S)n(-c2ccccc2)[nH]1	ALR H2O2 inh 89.5
CC1=C2C3OC(=O)C(C)[C@@H]3CC[C@](C)(O)C2C2C3C4C5(C12)[C@H]1OC(=O)[C@@H](C)C1CC[C@]4(C)O[C@]5(C)[C@@H]3O (stereo not given in full)	none
O=C(Nc1ccccc1O)N1c2ccccc2Sc2ccccc21	ALR H2O2 inh 84
CCCCn1c(SCC(=O)Nc2cc(C(F)(F)F)ccc2Cl)nnc1C(CC)N(C)C (stereo not given)	none
O=C(CCc1ccc(S(=O)(=O)N2CCOCC2)cc1)N1CCc2ccccc2C1	none
Cc1ccccc1NC(=O)c1cccc(C(F)(F)F)c1	none
C[C@H](CO)N1C[C@H](C)[C@@H](CN(C)S(C)(=O)=O)Oc2c(NC(=O)Nc3ccccc3)cccc2C1=O	none (no result: ALR H2O2 inh, Mot1-301 SUMO, Bfl-1 A1 inh)
Cc1cccc(C)c1N1CCN(c2nc(N(C)C)oc(=O)c2C#N)CC1	none (no result: Mot1-301 SUMO)
O=C(c1ccc(CS(=O)Cc2cccc(Cl)c2)o1)N1CCN(C2CCCCC2)CC1 (stereo not given)	none
COc1cccc(/C=N/NC(=O)c2cnn(-c3ccccc3)c2N)c1	AHR act 68
S=c1[nH]c(-c2ccccc2)cn1/N=C/c1cccc2ccccc12	AHR act 99
CCOC(=O)COn1c(=O)c(-c2cc3ccccc3o2)[n+]([O-])c2ccccc21	AHR act 62
COc1ccc(Cl)c2sc(NC(=O)C3=COCCO3)nc12	none (no result: ALR H2O2 inh)
CCn1c(/C=C/c2c(C)[nH]c3ccccc23)nc2ccccc2c1=O	AHR act 64.6 (no result: ALR H2O2 inh, Mot1-301 SUMO)
c1ccc(-c2cc(-c3ccccc3)on2)cc1	none
Cc1ccc(NC(=O)CSc2nnc(-c3cnccn3)n2Cc2ccco2)cc1	none
Cc1ccc(NC(=O)c2ccc(=O)n(CC(=O)Nc3ccccc3)n2)cc1	none
COc1ccccc1CNC(=O)c1cnc2sccn2c1=O	AHR act 53.1
O=C(c1cnn2c(C(F)F)cc(C3CC3)nc12)N1CCc2ccccc2C1	AHR act 49 (no result: ALR H2O2 inh)
CCCc1ccc(C(=O)NNc2ccc(F)cc2)cc1	Mot1-301 SUMO 288.6
CN(C)CCCNCC(=O)c1c(-c2ccccc2)n(C)c2ccccc12	none (no result: ALR H2O2 inh)
Cc1cccc(C(=O)Nc2ccc(N3CCN(S(C)(=O)=O)CC3)cc2)c1	none
C=CCc1ccc(OC)c(OC)c1	Mot1-301 SUMO 863.6
CCN(C(=O)CSc1ncn[nH]1)c1c(N)n(Cc2ccccc2)c(=O)[nH]c1=O	none
CCn1nc(NS(=O)(=O)c2ccccc2[N+](=O)[O-])c2cc3cccc(C)c3nc21	ALR H2O2 inh 92
COc1cc(-c2nc3n(n2)C(c2ccc(F)cc2)C2=C(CCCC2=O)N3)cc(OC)c1OC (stereo not given)	AHR act 82
Clc1ccc(CNCc2cccs2)c(Cl)c1	none

Source: PubChem (several laboratories)
